IDE inh: inhibitors of human insulin-degrading enzyme in cells. hit rate 0.41% among 320,000. HEK cells, FAbetaB cleavage, fluorescence polarization. AID 434962. inhibition, % at 5.59 µM. P14735;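 active = percent inhibition above the average of all tested compounds plus 3 SD, set per screening campaign, cut at about 16% in these data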;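 also: IDE supplied by intact live HEK cells; FP after avidin binding of uncleaved biotin substrate so inhibition keeps polarization high; 0% = DMSO wells and 100% = 60 µM reference IDE inhibitor Ii1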
Target sequence (P14735 whole entry, looked up): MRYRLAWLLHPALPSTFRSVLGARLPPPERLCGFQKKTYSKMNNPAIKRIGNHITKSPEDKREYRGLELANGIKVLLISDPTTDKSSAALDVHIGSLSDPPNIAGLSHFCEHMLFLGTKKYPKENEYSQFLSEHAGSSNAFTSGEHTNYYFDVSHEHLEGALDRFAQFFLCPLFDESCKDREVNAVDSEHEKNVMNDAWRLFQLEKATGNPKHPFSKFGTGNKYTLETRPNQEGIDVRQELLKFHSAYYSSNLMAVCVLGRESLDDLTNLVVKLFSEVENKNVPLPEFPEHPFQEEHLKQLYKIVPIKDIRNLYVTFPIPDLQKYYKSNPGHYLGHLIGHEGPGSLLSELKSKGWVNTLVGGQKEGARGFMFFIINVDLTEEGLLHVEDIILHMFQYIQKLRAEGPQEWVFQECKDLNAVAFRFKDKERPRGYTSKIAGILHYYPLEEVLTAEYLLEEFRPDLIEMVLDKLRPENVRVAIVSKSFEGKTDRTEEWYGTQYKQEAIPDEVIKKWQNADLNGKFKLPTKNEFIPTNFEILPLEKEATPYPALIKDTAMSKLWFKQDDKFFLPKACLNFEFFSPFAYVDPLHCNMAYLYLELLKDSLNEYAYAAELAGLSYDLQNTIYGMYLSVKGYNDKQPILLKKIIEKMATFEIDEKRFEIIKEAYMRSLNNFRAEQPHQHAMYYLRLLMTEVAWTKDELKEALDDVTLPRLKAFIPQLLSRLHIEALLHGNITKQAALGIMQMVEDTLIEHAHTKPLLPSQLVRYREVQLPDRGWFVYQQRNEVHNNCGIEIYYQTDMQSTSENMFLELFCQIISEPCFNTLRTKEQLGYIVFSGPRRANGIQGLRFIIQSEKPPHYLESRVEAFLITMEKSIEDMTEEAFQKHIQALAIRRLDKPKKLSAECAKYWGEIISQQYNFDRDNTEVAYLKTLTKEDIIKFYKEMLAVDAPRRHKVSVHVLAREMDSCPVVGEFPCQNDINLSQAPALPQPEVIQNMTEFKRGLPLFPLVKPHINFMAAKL
IDE act: activators of human insulin-degrading enzyme in cells | P14735 | HEK cells, FAbeta-B cleavage, fluorescence polarization; 0% vehicle, 100% cell-free pure enzyme wells | activation, % at 5.96 µM | hit rate 0.073% among 340,000;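 active = activation above the mean of all tested compounds plus 3 SD, set per screening campaign, cut at about 17% in these data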
TPT1 inhibitor: blocks Candida albicans tRNA 2'-phosphotransferase. recombinant caTPT1, FP RNA substrate dephosphorylation. inhibition, % at 5 µM. hit rate 0.81% among 300,000;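 active = inhibition above the mean of all tested compounds plus 3 SD, set per screening campaign, cut at about 24% in these data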;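 also: plate controls were DMSO alone for no effect and ferristatin control at 100 nM for full effect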
Myeloid diff MLP: myeloid differentiation induction; ER-HoxA9 myeloid progenitors, lysozyme-GFP differentiation, flow cytometry; calls only at 10 µM; hit rate 1% among 360,000;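 active = normalized GFP-positive differentiation at or above the plate's own cutoff, the solvent-only control mean plus 3 SD; inconclusive = no clear call, values can overlap the other calls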;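 also: cells exposed to compound for four days before flow analysis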
CRFR2-BP ag: CRF-BP/CRF-R2 complex agonism. HEK293 CRF-R2/CRF-BP, calcium dye fluorescence (FLIPR); percent of saturating CRF peptide response. activation, % at 13.2 µM. hit rate 0.46% among 350,000;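 active = activation of at least 50%, plus an integration ratio under a set limit after plate pattern correction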;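 also: plate controls were neutral control wells without compound for no effect and CRF at EC100 for full effect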
CRFBP-R2 block: antagonists of CRF-binding protein/CRF-R2 receptor complex. HEK293 CRF-R2/CRF-BP, CRF-induced calcium fluorescence. inhibition, % at 11.8 µM. hit rate 0.59% among 350,000;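 active = inhibition of the ligand-induced calcium signal above about 50% at the single tested concentration, limit read from the data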
* hit, by the source's call. A selection: hits, their analogues and other compounds. The true share with any hit is near 2.6%.

Results for COc1ccc(-n2cccc2/C=C2\C(=N)N3N=C(c4ccco4)SC3=NC2=O)cc1 ?
IDE inh: 5; IDE act: -1; TPT1 inhibitor: 8; Myeloid diff MLP: inactive; CRFR2-BP ag: -1; CRFBP-R2 block: 52*

What do the screens show for `Cc1cccn2c(=O)c3cc(C(=O)NCc4ccco4)c(=N)n(C4CCCCC4)c3nc12`?
IDE inh: 1; IDE act: -2; TPT1 inhibitor: 0; Myeloid diff MLP: inactive; CRFR2-BP ag: 3; CRFBP-R2 block: 54*

Results for CCCCC[C@@H]1C=C(C(=O)O)[C@H](c2cccc(C)c2)N1S(=O)(=O)c1ccc(C)cc1 ?
IDE inh: 0; IDE act: 0; Myeloid diff MLP: inactive; CRFR2-BP ag: -2; CRFBP-R2 block: 60*

Results for CCc1cc2ccc(C)cc2nc1SCC(=O)Nc1cc(OC)c(OC)cc1C(=O)O ?
IDE inh: -1; IDE act: 4; TPT1 inhibitor: 1; Myeloid diff MLP: inactive; CRFR2-BP ag: 1; CRFBP-R2 block: 39

Results for CCCCn1c(NC(=O)c2ccc(F)cc2)c(C#N)c2nc3ccccc3nc21 ?
IDE inh: 2; TPT1 inhibitor: 81*

How did COc1cccc(NC(=O)N(C)C[C@H]2OCc3cn(nn3)CCCC(=O)N([C@@H](C)CO)C[C@@H]2C)c1 do in these assays?
Myeloid diff MLP: inactive; CRFR2-BP ag: 2; CRFBP-R2 block: -6

Results for Cc1cccc(COCCN2CCN(S(=O)(=O)c3ccccc3)CCC2=O)c1 ?
IDE inh: 8; IDE act: 4; TPT1 inhibitor: -5; Myeloid diff MLP: active; CRFR2-BP ag: -2; CRFBP-R2 block: -2

How did CCN(CC(=O)NCc1ccccn1)S(=O)(=O)c1ccc(Cl)cc1 do in these assays?
IDE inh: 1; IDE act: 4; TPT1 inhibitor: 2; Myeloid diff MLP: inactive; CRFR2-BP ag: 2; CRFBP-R2 block: -21

What do the screens show for `Cc1nc(N)sc1-c1csc(Nc2ccccc2)n1`?
IDE inh: 8; IDE act: 0; TPT1 inhibitor: 10; Myeloid diff MLP: inactive; CRFR2-BP ag: -2; CRFBP-R2 block: 79*

How did O=C(CSc1nnnn1-c1ccccc1)NCc1cccs1 do in these assays?
IDE inh: -2; IDE act: 1; TPT1 inhibitor: 0; Myeloid diff MLP: active; CRFR2-BP ag: -3; CRFBP-R2 block: 7

What do the screens show for `Cc1cc(C)nc(NC(N)=NC2CCCCC2)n1`?
IDE inh: 5; IDE act: 2; TPT1 inhibitor: -2; Myeloid diff MLP: active; CRFR2-BP ag: 0; CRFBP-R2 block: -17

Results for Nc1cc(N)nc(SCCOc2ccccc2)n1 ?
IDE inh: -1; IDE act: 23*; TPT1 inhibitor: -1; Myeloid diff MLP: inactive; CRFR2-BP ag: -2; CRFBP-R2 block: 11

What do the screens show for `Cc1cc(/C=N/n2cnnc2)c(C)n1-c1ccc(OCc2ccc(Cl)cc2Cl)cc1`?
IDE inh: 5; IDE act: -4; TPT1 inhibitor: -3; Myeloid diff MLP: inactive; CRFR2-BP ag: 1; CRFBP-R2 block: -3

Results for CCCCCCc1cc2cc(C(=O)NCc3ccccc3)c(=N)oc2cc1O ?
IDE inh: 4; IDE act: 1; TPT1 inhibitor: 22; Myeloid diff MLP: inactive; CRFR2-BP ag: 175*; CRFBP-R2 block: -109

How did COC(=O)Cc1c(O)ccn(CCc2ccc(OC)c(OC)c2)c1=O do in these assays?
IDE inh: 2; IDE act: 5; TPT1 inhibitor: 2; Myeloid diff MLP: inactive; CRFR2-BP ag: -1; CRFBP-R2 block: -1

How did CCCN1CCC(=O)N([C@H](CSc2ccc(Br)cc2)Cc2ccccc2)CC1 do in these assays?
IDE inh: 9; IDE act: 1; TPT1 inhibitor: -6; Myeloid diff MLP: active; CRFR2-BP ag: -1; CRFBP-R2 block: -8

Results for Cc1ccc(C(=O)NC(=S)NNC(=O)COc2ccccc2C)cc1 ?
IDE inh: 2; IDE act: 1; TPT1 inhibitor: -2; Myeloid diff MLP: inactive; CRFR2-BP ag: 114*; CRFBP-R2 block: -50

Results for Cc1ccc(CN2CCN(CC(=O)NCCCN3CCN(c4ccc(F)cc4)CC3)C2=O)cc1 ?
IDE inh: -3; IDE act: 3; TPT1 inhibitor: 0; Myeloid diff MLP: inactive; CRFR2-BP ag: -2; CRFBP-R2 block: 2

How did CC[C@]12c3[nH]c4ccccc4c3CCN1C(=O)C(CC(=O)NC/C=C(\C)CCC=C(C)C)C[C@@H]2C(=O)N1CCN(C(=O)c2ccco2)CC1 (some centres undefined) do in these assays?
IDE inh: 1; IDE act: 1; Myeloid diff MLP: inactive; CRFR2-BP ag: 3; CRFBP-R2 block: 23

Results for O=C(c1cc(C2CC2)on1)N1CCCC(N2CCN(c3ccc(F)cc3)CC2)C1 (centres undefined) ?
IDE inh: 0; IDE act: 6; TPT1 inhibitor: -4; Myeloid diff MLP: inactive; CRFR2-BP ag: 2; CRFBP-R2 block: -4

How did CC[n+]1c(/C=C2\Sc3ccccc3N2C)ccc2cccc(C)c21 do in these assays?
IDE act: -82; Myeloid diff MLP: inconclusive; CRFR2-BP ag: 124*; CRFBP-R2 block: -167

Results for COc1ccc(C2=Nc3ccccc3N(C(=O)c3ccc(C(F)(F)F)cc3)C2C(=O)NCc2ccccc2)cc1 (centres undefined) ?
Myeloid diff MLP: inactive

How did CC[C@@H](C)[C@@H](C(=O)N1CCN(C(=O)OC(C)(C)C)CC1)n1cc(CCCCNC(=O)OC(C)(C)C)nn1 do in these assays?
IDE inh: -5; IDE act: 6; TPT1 inhibitor: -3; Myeloid diff MLP: inactive; CRFR2-BP ag: -3; CRFBP-R2 block: -2

How did O=C(c1ccc([N+](=O)[O-])cc1)N(Cc1ccccc1)Cc1ccccc1 do in these assays?
IDE act: 3; Myeloid diff MLP: inactive; CRFR2-BP ag: 5; CRFBP-R2 block: 68*

What do the screens show for `N#Cc1ccc(CN(Nc2ccccc2)c2ccccc2)cc1`?
Myeloid diff MLP: inactive; CRFR2-BP ag: -2; CRFBP-R2 block: 56*

What do the screens show for `CC(=O)Nc1nc2n(n1)C(c1ccccc1)C=C(c1ccccc1)N2` (centres undefined)?
IDE inh: 2; IDE act: 4; TPT1 inhibitor: -22; Myeloid diff MLP: inactive; CRFR2-BP ag: 48; CRFBP-R2 block: -11

How did Cc1cccc(NC(=S)NC(=O)/C=C/c2ccco2)n1 do in these assays?
IDE inh: 4; IDE act: -3; TPT1 inhibitor: 1; Myeloid diff MLP: inactive; CRFR2-BP ag: -1; CRFBP-R2 block: -1

Results for C=CCNC(=O)c1cc(-c2cccnc2)nc2ccccc12 ?
IDE inh: 4; IDE act: -5; TPT1 inhibitor: -3; Myeloid diff MLP: inactive; CRFR2-BP ag: -2; CRFBP-R2 block: 0

What do the screens show for `Cc1occc1C(=O)NC(C)C12CC3CC(CC(C3)C1)C2` (centres undefined)?
IDE inh: 5; IDE act: 2; TPT1 inhibitor: 5; Myeloid diff MLP: inactive; CRFR2-BP ag: -21; CRFBP-R2 block: 52*

Screening data from PubChem BioAssay.
